PubChem BioAssay (NCATS)
“And” between values parts separate entries of the source, which are not always exact repeats. Equal entries are not always repeated. Results filed as inconclusive are left out. The source made the active and inactive calls. Unless noted, calls come from the whole dose curve; as a rule, active = well fitted curve in the direction sought with a large enough effect; inconclusive = small, poorly fitted or top-dose-only effect, or another doubt; inactive = no such curve, though single readings can be large; an effect the other way counts as inactive or inconclusive.

What was measured:
Es-2 = test: Primary qHTS to identify gynecologic anti-cancer compounds using libraries of approved drugs and bioactive compounds (AID 1345084); conditions: Gynecologic cancer cell panel viability, ATPlite luminescence, 48 h; series mostly up to 57.5 µM; note: % is set by controls: 0 for no effect and ±100 for the full control effect; nearly all actives have a fitted effect of over 55% in size
Method in brief: (§1)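 Five-point cytotoxicity, 48 h drug exposure at 37 C, 5% CO2, on cells seeded 16 h beforehand. ATP content read by ATPlite luminescence.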

HeLa = test: as above; conditions: Gynecologic cancer cell panel viability, ATPlite luminescence, 48 h; series mostly up to 57.5 µM
Method in brief: as §1

Hek293T = test: as above; conditions: Gynecologic cancer cell panel viability, ATPlite luminescence, 48 h, control line for the selectivity index; series mostly up to 57.5 µM
Method in brief: as §1

JEG-3 = test: as above; conditions: Gynecologic cancer cell panel viability, ATPlite luminescence, 48 h; series mostly up to 57.5 µM
Method in brief: as §1

OV90 = test: as above; conditions: Gynecologic cancer cell panel viability, ATPlite luminescence, 48 h; series mostly up to 57.5 µM
Method in brief: as §1

PA-1 = test: as above; conditions: Gynecologic cancer cell panel viability, ATPlite luminescence, 48 h; series mostly up to 57.5 µM
Method in brief: as §1

SKOV3 = test: as above; conditions: Gynecologic cancer cell panel viability, ATPlite luminescence, 48 h; series mostly up to 57.5 µM
Method in brief: as §1

Tov-21-G = test: as above; conditions: Gynecologic cancer cell panel viability, ATPlite luminescence, 48 h; series mostly up to 57.5 µM
Method in brief: as §1

Tov112D = test: as above; conditions: Gynecologic cancer cell panel viability, ATPlite luminescence, 48 h; series mostly up to 57.5 µM
Method in brief: as §1

[1] = Drug repurposing screens with cells derived from glioblastoma tumor samples (AID 1345199); conditions: GBM patient neurospheres viability, ATP luminescence, 48 h; note: % is set by controls: 0 for no effect and ±100 for the full control effect; nearly all actives have a fitted effect of over 40% in size
Method in brief: (§2)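 Four patient lines of CD133+ GBM neurospheres were screened at several concentrations; hits were retested in those lines plus three slower-growing GBM lines, using 48-hour treatment and ATP-based viability.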

astro = test: as above; conditions: viability, ATP luminescence, 48 h; series mostly up to 45.9 µM
Method in brief: as §2

[2] = qHTS assay to identify inhibitors of the type 1 interferon - major histocompatibility complex class I in skeletal muscle: Counter screen cell viability and HiBit confirmation (AID 1347412); conditions: iHSKM muscle cells + IFN-b, HiBiT or CellTiter-Glo, 24 h; Potency: HiBiT unless noted; Viability, at 45.9 µM (top of the series); note: % is set by controls: 0 for no effect and ±100 for the full control effect; nearly all actives have a fitted effect of over 60% in size
Method in brief: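 Duplicate plates, pinned identically: one read for HiBiT-tagged endogenous HLA-B luminescence, the other for ATP-content viability via CellTiter Glo. Cells were genome-engineered human myoblasts given 4 ng/ml IFN-b; compounds 12-pt, 1:3 from 46 uM final; 24 hr exposure.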

[3] = biological target: Nuclear receptor subfamily 1 group I member 2 (Rattus norvegicus) (UniProt Q9R1A7); test: qHTS assay for small molecule activators of the rat pregnane X receptor (rPXR) signaling pathway (AID 651751; call rule not given here; note: 0% is about no effect); conditions: rPXR reporter cells, luciferase (One-Glo), 24 h
[4] = qHTS assay for small molecule activators of the human pregnane X receptor (PXR) signaling pathway (AID 720659; call rule not given here; note: 0% is about no effect)
[5] = at 45.9 µM (top of the series), tumour line B
[6] = at 45.9 µM (top of the series), tumour line D
[7] = at 46 µM (top of the series), tumour line A
[8] = at 46.1 µM (top of the series), tumour line C
[9] = at 20 µM (top of the series), tumour line C
[10] = at 21.2 µM (top of the series), tumour line B
[11] = at 21.2 µM (top of the series), tumour line D
[12] = at 21.3 µM (top of the series), tumour line A

Nuclear receptor subfamily 1 group I member 2 (Rattus norvegicus), sequence (Q9R1A7 whole entry, looked up): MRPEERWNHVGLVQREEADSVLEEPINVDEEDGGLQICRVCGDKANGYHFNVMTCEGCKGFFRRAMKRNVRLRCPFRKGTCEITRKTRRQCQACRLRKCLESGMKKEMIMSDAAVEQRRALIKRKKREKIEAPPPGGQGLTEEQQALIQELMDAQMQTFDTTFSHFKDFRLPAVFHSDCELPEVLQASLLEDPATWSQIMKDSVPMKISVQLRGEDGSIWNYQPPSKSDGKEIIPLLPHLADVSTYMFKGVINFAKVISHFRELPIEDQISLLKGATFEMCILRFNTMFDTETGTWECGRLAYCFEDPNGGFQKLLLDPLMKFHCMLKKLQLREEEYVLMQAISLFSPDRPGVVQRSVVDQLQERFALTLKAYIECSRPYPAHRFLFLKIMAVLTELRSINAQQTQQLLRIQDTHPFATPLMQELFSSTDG

CCCC(=O)O[C@]1(C(=O)CO)CC[C@H]2[C@@H]3CCC4=CC(=O)CC[C@]4(C)[C@H]3[C@@H](O)C[C@@]21C
inactive: Potency (Es-2) | Potency (HeLa) | Potency (Hek293T) | Potency (JEG-3) | Potency (OV90) | Potency (PA-1) | Potency (SKOV3) | Potency (Tov-21-G) | Potency (Tov112D) | activity, negative = cell killing [1, 5] 1.95% | activity, negative = cell killing [1, 6] -21.3% | activity, negative = cell killing [1, 7] -2.7% | activity, negative = cell killing [1, 8] 6.32% | Potency (astro) | Potency [2]

CC(O)C(=O)O (stereo unspecified)
inactive: Potency (Es-2) | Potency (HeLa) | Potency (Hek293T) | Potency (JEG-3) | Potency (OV90) | Potency (PA-1) | Potency (SKOV3) | Potency (Tov-21-G) | Potency (Tov112D) | activity, negative = cell killing [1, 5] -5.68% | activity, negative = cell killing [1, 6] -11.1% | activity, negative = cell killing [1, 7] -8.3% | activity, negative = cell killing [1, 8] -6.94% | Potency (astro) | max response [3] 2.35% | outcome [4]

C[C@H]1[C@H](NC(=O)/C(=N/OC(C)(C)C(=O)O)c2csc(N)n2)C(=O)N1S(=O)(=O)O (stereo in doubt)
inactive: Potency (Es-2) | Potency (HeLa) | Potency (Hek293T) | Potency (JEG-3) | Potency (OV90) | Potency (PA-1) | Potency (SKOV3) | Potency (Tov-21-G) | Potency (Tov112D) | activity, negative = cell killing [1, 9] -1.55% | activity, negative = cell killing [1, 10] -2.78% | activity, negative = cell killing [1, 11] 9.37% | activity, negative = cell killing [1, 12] -17.3% | Potency (astro)

NCCCC[C@H](N[C@@H](CCc1ccccc1)C(=O)O)C(=O)N1CCC[C@H]1C(=O)O
inactive: Potency (Es-2) | Potency (HeLa) | Potency (Hek293T) | Potency (JEG-3) | Potency (OV90) | Potency (PA-1) | Potency (SKOV3) | Potency (Tov-21-G) | Potency (Tov112D) | activity, negative = cell killing [1, 9] 16.9% | activity, negative = cell killing [1, 10] -0.103% | activity, negative = cell killing [1, 11] -3.03% | activity, negative = cell killing [1, 12] 10.9% | Potency (astro)

CCOC(=O)c1cccc(N)c1
inactive: Potency (Es-2) | Potency (HeLa) | Potency (Hek293T) | Potency (JEG-3) | Potency (OV90) | Potency (PA-1) | Potency (SKOV3) | Potency (Tov-21-G) | Potency (Tov112D) | activity, negative = cell killing [1, 5] -17.6% | activity, negative = cell killing [1, 6] 2.11% | activity, negative = cell killing [1, 8] -0.117% | Potency (astro)

C[C@]12CCC(=O)C=C1CC[C@H]1[C@@H]3CC[C@](O)(C(=O)CO)[C@@]3(C)C[C@H](O)[C@@]12F
inactive: Potency (Es-2) | Potency (HeLa) | Potency (Hek293T) | Potency (JEG-3) | Potency (OV90) | Potency (PA-1) | Potency (SKOV3) | Potency (Tov-21-G) | Potency (Tov112D) | activity, negative = cell killing [1, 5] -5.55% and -2.43% | activity, negative = cell killing [1, 6] -21.3% and -14.3% | activity, negative = cell killing [1, 7] -18.5% and -26.2% | activity, negative = cell killing [1, 8] -25.3% and 1.15% | Potency (astro) | Potency [2]

CC(O)(P(=O)(O)O)P(=O)(O)O
inactive: Potency (Es-2) | Potency (HeLa) | Potency (Hek293T) | Potency (JEG-3) | Potency (OV90) | Potency (PA-1) | Potency (SKOV3) | Potency (Tov-21-G) | Potency (Tov112D) | activity, negative = cell killing [1, 5] -12.4% | activity, negative = cell killing [1, 6] 0.0097% | activity, negative = cell killing [1, 7] -26.7% | activity, negative = cell killing [1, 8] -3.69% | Potency (astro) | max response [3] -3.46% | outcome [4]

Cc1cc(O)c(C(C)C)cc1Cl
inactive: Potency (Es-2) | Potency (HeLa) | Potency (Hek293T) | Potency (JEG-3) | Potency (OV90) | Potency (PA-1) | Potency (SKOV3) | Potency (Tov-21-G) | Potency (Tov112D) | activity, negative = cell killing [1, 5] -5.69% | activity, negative = cell killing [1, 6] -7.04% | activity, negative = cell killing [1, 8] 8.96% | Potency (astro)
